Several values for one entry are separate records, joined by “and”; a condition that tells them apart may be missing. Equal entries are not always repeated.
Legend:
Type in all cases: functional
Plasmodium falciparum [1] = experiment: GSK_TCMDC: Inhibition of Plasmodium falciparum 3D7 in whole red blood cells, using parasite LDH activity as an index of growth. Test compounds present at 2uM
Plasmodium falciparum [2] = experiment: GSK_TCMDC: Inhibition of Plasmodium falciparum Dd2 in whole red blood cells, using parasite LDH activity as an index of growth. Test compounds present at 2uM
HepG2 = experiment: GSK_TCMDC: Percent inhibition of human HepG2 cell line. Test compounds present at 10uM.

SMILES	Inhibition (Plasmodium falciparum [1])	Inhibition (Plasmodium falciparum [2])	Inhibition (HepG2)
COc1ccccc1CNC(=O)c1cc(OC)c(OC)cc1NC(=O)c1cccs1	88%	71%	12%
COc1ccc2nc(C)cc(Nc3ccc(Oc4ccc5ccccc5c4Cl)c(Cl)c3)c2c1	100%	98%	32%
CCN(CC)CCN(Cc1ccc(-c2ccc(C(F)(F)F)cc2)cc1)C(=O)Cn1c(CCc2ccc(F)cc2)nc(=O)c2sccc21.O=C(O)C(O)C(O)C(=O)O	99%	90%	100%
CC1CN(c2cnn(Cc3cccc(NC(=O)Nc4cccc(C(F)(F)F)c4)c3)c(=O)c2Cl)CC(C)N1.O=C(O)C(F)(F)F (stereo unspecified)	96%	74%	19%
Cc1cc(NC(=O)[C@H](CC2CCCCC2)Nc2ccc(C#N)c3ccccc23)ccc1F.O=C(O)C(F)(F)F	100%	99%	21%
CC[C@H](C)CNC(=O)c1cncc(-c2ccc(CN3CCC(N4CCCC4)CC3)cc2)c1.O=C(O)C(F)(F)F	100%	100%	0%
COc1cc2c(c(Cl)c1OC)CCN(Cc1ccccc1)CC2c1ccc(NC(=O)C(F)(F)F)cc1 (stereo unspecified)	85%	79%	0%
NC(=O)c1ccccc1OCC(=O)Nc1cccc(-c2cccc(-c3nc4ccccc4[nH]3)c2)c1	88%	46%	23%
N[C@@H](Cc1cc(I)c(Oc2ccc(O)c(Cl)c2)c(I)c1)C(=O)O	96%	0%	0%
COc1ccc2c(=NN=Cc3ccccc3)cc(C)[nH]c2c1	100%	49%	0%
COc1cc(C)nc2ccc(NC(=O)Nc3ccccc3[N+](=O)[O-])cc12	100%	58%	6%
COc1ccc2ncc(F)c(CCN3CC(O)C(CNCc4nc5c(cc4Cl)OCC(=O)N5)C3)c2n1.Cl (stereo unspecified)	93% and 90%	23% and 15% and 30%	12% and 13% and 5%
CC(C)NCc1ccc(-c2ccc(NC(=O)c3cccc(Cl)c3)cc2)cc1.O=C(O)C(F)(F)F	100%	14%	36%
COc1ccc(CCn2c(=N)c(C(=O)NC3CCCC3)cc3c(=O)n4ccccc4nc32)cc1	99%	34%	11%
Cc1c(CNCCCNc2nc3ccncc3[nH]2)sc(Br)c1Br.Cl	87%	1%	0%
COc1cc2nccc(Nc3ccc(OCc4ccc(NC(C)=O)cc4)cc3)c2cc1OC.Cl	100%	95%	24%
CCN(CC)CCN(Cc1ccc(-c2ccc(C(F)(F)F)cc2)cc1)C(=O)Cn1c(CCc2cccc(F)c2F)nc(=O)c2ccc(C)cc21.O=C(O)C(O)C(O)C(=O)O	99%	58%	39%
COc1ccc2ncc(C#N)c(CCN3C[C@H](CNCc4ccccc4)[C@H](O)C3)c2n1.Cl	91%	24%	3%
O=C(Cn1nc(Br)nc1[N+](=O)[O-])NCC1CCCCC1	96%	57%	0%
CCCCCCc1cnc2nc(N)nc(N)c2c1C	93%	20%	67%
Cl.Nc1ncc(Cc2cc(Cl)c(N)c3ncccc23)c(N)n1	89%	95%	5%
O=C(Nc1cccnc1)c1cc(C(=O)Nc2cccnc2)cc([N+](=O)[O-])c1	100%	100%	0%
COc1ccc2nccc([C@@H](O)CN3CCC(NC(=O)C(c4cc5ccccc5o4)N4CCN(c5ccccc5)CC4)CC3)c2c1 (stereo partly specified)	99%	99%	19%
COc1ccc2nccc([C@@H](O)CN3CCC(NCc4ccc5cccc(O)c5n4)CC3)c2c1.O=C(O)C(=O)O	93%	40%	10%
O=C(NCCN1CCCC1)c1ccc(-c2ccc(-c3nc4cc(C(F)(F)F)ccc4[nH]3)s2)cc1	97%	65%	31%
O=C(Nc1ccc(C(F)(F)F)cc1)NC1CCN(c2ccnc3cc(Cl)ccc23)CC1.O=C(O)C(F)(F)F	100%	74%	22%
COc1cccc(-c2ccc(O)c(CNCCc3cccc(F)c3)c2)n1	96%	67%	0%

Source: ChEMBL document CHEMBL1157539, “Thousands of chemical starting points for antimalarial lead identification” (Nature, 2010)
